# Experimental data: PubChem BioAssay (NCATS)
# Values joined by “and” are separate entries in the source; they are usually repeats but may differ in a detail not shown here. Equal values may be shown once. Inconclusive results are not listed. Where a call stands in place of a potency, no number is given. A number with no mark means an inactive call. Active and inactive are the calls of the source. Unless noted, calls follow the shape of the dose curve; as a rule, active = well fitted curve in the direction sought with a large enough effect; inconclusive = small, poorly fitted or top-dose-only effect, or another doubt; inactive = no such curve, though single readings can be large; an effect the other way counts as inactive or inconclusive.
# Tests used:
# [1] = molecular target: Cellular tumor antigen p53 (Homo sapiens) (UniProt P04637); experiment: Primary qHTS for small molecule compounds that upregulate eGFP-tagged delta133p53alpha (in N-terminal) cells. (AID 2060322); conditions: NCI-H358 eGFP-delta133p53alpha fluorescence, 24 h; activation: active compounds read high; also: series mostly up to about 56 µM; nearly all actives have a fitted effect of over 75% in size
# Chain of Cellular tumor antigen p53 (Homo sapiens) (P04637 whole entry, looked up): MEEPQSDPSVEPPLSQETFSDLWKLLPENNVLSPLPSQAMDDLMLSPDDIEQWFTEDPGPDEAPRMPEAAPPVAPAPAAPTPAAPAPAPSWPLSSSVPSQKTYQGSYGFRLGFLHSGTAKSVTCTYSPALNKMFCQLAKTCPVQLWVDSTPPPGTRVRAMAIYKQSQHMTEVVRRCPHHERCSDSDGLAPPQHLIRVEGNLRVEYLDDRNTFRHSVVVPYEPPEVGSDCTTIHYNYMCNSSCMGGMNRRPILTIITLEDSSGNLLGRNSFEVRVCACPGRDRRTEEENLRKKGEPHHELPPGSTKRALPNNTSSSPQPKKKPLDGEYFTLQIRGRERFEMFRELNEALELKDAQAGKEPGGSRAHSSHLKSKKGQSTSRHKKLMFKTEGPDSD
# Outline: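 NCI-H358 cells pre-induced 24 h with 10 ng/ml doxycycline to express N-terminal eGFP-delta133p53alpha, then dosed 24 h at 37C without doxycycline; fixed, Hoechst-stained, GFP intensity by laser scanning cytometry, normalized to DMSO (0%) and 57.5 uM 5-azacytidine (100%).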
# [2] = molecular target: Aldehyde dehydrogenase, mitochondrial (Homo sapiens) (UniProt P05091); experiment: qHTS for Inhibitors of the Aldehyde Dehydrogenase Family (ALDH2) Primary screen (AID 2061308); also: nearly all actives have a fitted effect of over 55% in size
# [3] = molecular target: Retinaldehyde dehydrogenase 3 (Homo sapiens) (UniProt P47895); experiment: qHTS for Inhibitors of the Aldehyde Dehydrogenase Family (ALDH1A3) Validation screen (AID 2061312); also: nearly all actives have a fitted effect of over 45% in size
# [4] = molecular target: Retinaldehyde dehydrogenase 3 (Homo sapiens) (UniProt P47895); experiment: qHTS for Inhibitors of the Aldehyde Dehydrogenase Family (ALDH1A3) Primary screen (AID 2061315)
# [5] = qHTS for Inhibitors of the Aldehyde Dehydrogenase Family (ALDH1A2, ALDH1A3, ALDH2, ALDH3A1) (AID 2061307); also: nearly all actives have a fitted effect of over 50% in size
# [6] = molecular target: Retinaldehyde dehydrogenase 3 (Homo sapiens) (UniProt P47895); experiment: qHTS for Inhibitors of the Aldehyde Dehydrogenase Family (ALDH1A3) Confirmatory screens (AID 2061311); also: nearly all actives have a fitted effect of over 60% in size; also: potency is read from the fitted curve at half-maximal effect
# [7] = molecular target: Retinal dehydrogenase 2 (Homo sapiens) (UniProt O94788); experiment: qHTS for Inhibitors of the Aldehyde Dehydrogenase Family (ALDH1A2) Confirmation screens (AID 2061314); also: potency is read from the fitted curve at half-maximal effect; nearly all actives have a fitted effect of over 65% in size
# [8] = molecular target: Aldehyde dehydrogenase 1A1 (Homo sapiens) (UniProt P00352); experiment: qHTS for Inhibitors of the Aldehyde Dehydrogenase Family (ALDH1A1) Confirmatory screens (AID 2061316); also: nearly all actives have a fitted effect of over 65% in size
# [9] = BET inhibitor-based combinations targeting novel dependencies in MECOM-rearranged (r) AML: MV-4-11 cell line (AID 2202233); also: nearly all actives have a fitted effect of over 45% in size
# Outline: (§1)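 Activity is given as area under the curve and as Z-AUC, mean-centred within each cell line. It comes from 11-point dose curves normalized to DMSO and empty wells. CellTiter-Glo luminescence was read after 48 hr drug exposure of 500 cells/well.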
# [10] = BET inhibitor-based combinations targeting novel dependencies in MECOM-rearranged (r) AML: UCSD-AML1 cell line (AID 2202235); also: series mostly up to about 46 µM; nearly all actives have a fitted effect of over 40% in size
# Outline: as §1
# [11] = BET inhibitor-based combinations targeting novel dependencies in MECOM-rearranged (r) AML: AML-191 cell line (AID 2202236; also: nearly all actives have a fitted effect of over 35% in size)
# Outline: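 Cells were plated at 500 per well and exposed to an 11-point dose series of each drug for 48 hr. Viability was measured by CellTiter-Glo luminescence, normalized to DMSO and empty-well controls, and summarized as AUC and per-cell-line Z-AUC.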
# [12] = molecular target: Aldehyde dehydrogenase, mitochondrial (Homo sapiens) (UniProt P05091); experiment: qHTS for Inhibitors of the Aldehyde Dehydrogenase Family (ALDH2) Confirmatory screens (AID 2061303; active = well fitted inhibition curve with a large enough effect; title and protocol of this record describe different tests; also: nearly all actives have a fitted effect of over 45% in size)
compound,measurement,setting,value
COc1ccc2[nH]c(-c3ccccc3)c(CCN(C)C)c2c1,activation,[1],-11%
same,Potency,[2],inactive
same,Potency,[3],inactive
same,Potency,[4],inactive
C#CC1(O)CCC2C3CCC4=CC(=O)CCC4=C3C=CC21C (centres undefined),activation,[1],-16.3%
same,Potency,[2],inactive
Cc1c(Cl)c(OCC(=O)N2CCN(C)CC2)nc2sc(C(=O)NC3CC3)c(N)c12,activation,[1],5.25%
same,Potency,[2],inactive
same,Potency,[3],inactive
same,Potency,[4],inactive
CN1CCCCC1Cn1cc(C(=O)c2cc([N+](=O)[O-])ccc2I)c2ccccc21 (centres undefined),activation,[1],23.9%
same,Potency,[2],inactive
same,Potency,[3],inactive
same,Potency,[4],inactive
COC1=C[C@@H]2[C@@H]3Cc4ccc(OC)c(O)c4[C@]2(CCN3C)CC1=O,activation,[1],8.33%
same,Potency,[5],inactive
same,Potency,[2],inactive
same,Potency,[6],inactive
same,Potency,[7],7.12 µM (active)
same,Potency,[4],inactive
same,Potency,[8],inactive
same,Potency,[9],inactive
same,Potency,[10],inactive
same,Potency,[11],inactive
CC/C=C/C=C/C1(C)OC(OC)=C(C(=O)C2C(C)C(=O)c3cc(OC)c(O)c(O)c3C2(C)O)C1=O (centres undefined),activation,[1],0.893%
same,Potency,[5],inactive
same,Potency,[2],inactive
same,Potency,[6],11 µM (active)
COc1cc2c(c(OC)c1OC)-c1ccc(SC)c(=O)cc1[C@@H](NC(C)=O)CC2,activation,[1],8.33%
same,Potency,[2],inactive
C=CCN1CC[C@]23c4c5ccc(O)c4O[C@H]2[C@@H](O)CC[C@@]3(O)[C@H]1C5,activation,[1],4.33%
same,Potency,[2],inactive
Cc1ncc(CNC(=O)N(CCCl)N=O)c(N)n1,activation,[1],6.21% and -40.8%
same,Potency,[12],inactive
same,Potency,[5],inactive
same,Potency,[6],inactive
same,Potency,[8],inactive
C=CC(C)(C)c1[nH]c2c(CC=C(C)C)cc(CC=C(C)C)cc2c1C[C@@H]1NC(=O)[C@H](C)NC1=O,activation,[1],14.3%
same,Potency,[2],inactive
